Columns and labels:
Experiment in all cases: DAPPL (digital affinity profiling via proximity ligation, sequencing); 10 mM Tris-HCl pH 7.5, 50 mM NaCl, 1 mM DTT, 4% glycerol, room temperature, 30 min; GST-TFs on glutathione beads, 16-mer random dsDNA library, 0.1% formaldehyde crosslink after washing; high values mean tight binding
[1] = target: T1, FLI1 (Homo sapiens, UniProt Q01543 1-452); settings: protein: recombinant; tags: N-terminal GST; dsDNA, one strand shown
T1 sequence: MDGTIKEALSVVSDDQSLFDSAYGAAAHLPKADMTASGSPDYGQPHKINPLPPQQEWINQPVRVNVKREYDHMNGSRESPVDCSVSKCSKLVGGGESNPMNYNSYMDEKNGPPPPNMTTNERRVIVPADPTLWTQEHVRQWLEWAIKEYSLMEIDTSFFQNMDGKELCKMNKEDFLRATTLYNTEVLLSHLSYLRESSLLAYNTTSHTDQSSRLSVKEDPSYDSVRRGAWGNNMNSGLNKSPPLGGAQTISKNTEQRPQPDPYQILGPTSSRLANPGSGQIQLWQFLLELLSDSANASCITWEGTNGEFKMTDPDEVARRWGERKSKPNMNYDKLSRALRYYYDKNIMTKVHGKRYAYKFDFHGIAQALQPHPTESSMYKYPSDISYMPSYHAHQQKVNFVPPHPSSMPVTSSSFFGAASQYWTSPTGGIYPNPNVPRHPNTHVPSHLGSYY
Procedure, shortened: (§1)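 A tag-only sample was pooled with DNA-barcoded human transcription factors that had been expressed in yeast as GST fusions and captured on glutathione beads. The pools were incubated for 30 min at room temperature with 200 nmole of a random double-stranded 16-mer DNA library in Tris/NaCl/DTT/glycerol buffer, then washed, crosslinked with 0.1% formaldehyde, proximity-ligated (BsaI/T4 ligase, 1 h, 37 °C), PCR-amplified and sequenced on an Illumina NextSeq500. Binding signal is each hexamer's read frequency for a factor divided by its frequency for the tag-only sample.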

[2] = target: T2, ELK1 (Homo sapiens, UniProt P19419 1-428); settings: protein: recombinant; tags: N-terminal GST; dsDNA, one strand shown
T2 sequence: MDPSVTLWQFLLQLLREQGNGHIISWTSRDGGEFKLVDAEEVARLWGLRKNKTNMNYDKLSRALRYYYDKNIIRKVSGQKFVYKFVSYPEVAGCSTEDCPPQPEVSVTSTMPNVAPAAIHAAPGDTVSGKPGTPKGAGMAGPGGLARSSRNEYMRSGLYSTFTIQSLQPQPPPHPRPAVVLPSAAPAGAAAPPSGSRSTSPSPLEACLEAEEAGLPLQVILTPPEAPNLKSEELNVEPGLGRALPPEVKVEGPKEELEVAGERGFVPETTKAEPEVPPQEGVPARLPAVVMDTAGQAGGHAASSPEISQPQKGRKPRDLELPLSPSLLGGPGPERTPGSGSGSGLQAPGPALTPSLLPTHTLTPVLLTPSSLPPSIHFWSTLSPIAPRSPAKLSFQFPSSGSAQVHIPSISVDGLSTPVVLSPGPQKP
Procedure, shortened: as §1

[3] = target: T3, GABPA (Homo sapiens, UniProt Q06546 1-454); settings: protein: recombinant; tags: N-terminal GST; dsDNA, one strand shown
T3 sequence: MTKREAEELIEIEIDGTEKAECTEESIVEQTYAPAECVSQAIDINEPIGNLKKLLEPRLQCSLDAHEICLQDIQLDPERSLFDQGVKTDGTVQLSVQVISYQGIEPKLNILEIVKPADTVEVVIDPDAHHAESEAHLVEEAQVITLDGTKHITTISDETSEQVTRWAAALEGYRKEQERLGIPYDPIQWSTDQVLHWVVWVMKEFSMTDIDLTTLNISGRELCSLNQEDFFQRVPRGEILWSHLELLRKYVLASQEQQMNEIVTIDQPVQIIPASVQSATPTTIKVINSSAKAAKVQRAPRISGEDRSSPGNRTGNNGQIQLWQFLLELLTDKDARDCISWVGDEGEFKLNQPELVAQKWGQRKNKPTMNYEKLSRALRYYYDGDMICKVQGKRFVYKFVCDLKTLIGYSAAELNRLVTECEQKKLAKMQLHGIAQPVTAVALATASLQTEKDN
Procedure, shortened: as §1

[4] = target: T4, ERG (Homo sapiens, UniProt P11308 1-479); settings: protein: recombinant; tags: N-terminal GST; dsDNA, one strand shown
T4 sequence: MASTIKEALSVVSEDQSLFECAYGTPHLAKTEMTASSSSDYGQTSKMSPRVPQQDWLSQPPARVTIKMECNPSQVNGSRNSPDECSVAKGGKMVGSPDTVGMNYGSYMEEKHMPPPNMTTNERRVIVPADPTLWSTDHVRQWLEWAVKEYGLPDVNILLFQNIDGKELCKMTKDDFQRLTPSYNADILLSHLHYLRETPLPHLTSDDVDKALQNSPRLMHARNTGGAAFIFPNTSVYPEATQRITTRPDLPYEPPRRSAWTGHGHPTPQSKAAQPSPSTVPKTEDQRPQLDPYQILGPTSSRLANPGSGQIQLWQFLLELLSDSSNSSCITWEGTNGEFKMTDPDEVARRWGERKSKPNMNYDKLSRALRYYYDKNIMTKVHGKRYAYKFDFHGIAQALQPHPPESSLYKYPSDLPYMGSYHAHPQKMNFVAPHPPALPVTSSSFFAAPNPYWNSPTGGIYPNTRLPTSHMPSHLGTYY
Procedure, shortened: as §1

[5] = target: ELF1 (Homo sapiens, UniProt P32519 1-619); settings: protein: recombinant; tags: N-terminal GST; dsDNA, one strand shown
Chain of ELF1 (P32519 whole entry): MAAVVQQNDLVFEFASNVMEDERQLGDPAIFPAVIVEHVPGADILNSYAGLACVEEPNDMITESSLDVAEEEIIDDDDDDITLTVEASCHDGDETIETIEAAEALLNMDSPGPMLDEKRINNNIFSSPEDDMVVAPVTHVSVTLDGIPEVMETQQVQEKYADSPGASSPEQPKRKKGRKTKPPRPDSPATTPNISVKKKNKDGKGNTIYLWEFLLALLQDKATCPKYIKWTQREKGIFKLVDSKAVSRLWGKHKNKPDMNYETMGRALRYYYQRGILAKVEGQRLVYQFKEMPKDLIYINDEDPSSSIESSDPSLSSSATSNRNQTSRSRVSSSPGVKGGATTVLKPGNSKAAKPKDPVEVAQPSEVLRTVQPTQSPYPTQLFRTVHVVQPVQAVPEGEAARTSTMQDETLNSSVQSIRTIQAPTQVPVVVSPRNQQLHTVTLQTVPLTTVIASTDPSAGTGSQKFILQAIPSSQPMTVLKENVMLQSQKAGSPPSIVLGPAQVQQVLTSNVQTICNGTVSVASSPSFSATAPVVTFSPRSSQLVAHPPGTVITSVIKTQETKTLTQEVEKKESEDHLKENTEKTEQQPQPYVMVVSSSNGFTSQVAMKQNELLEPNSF
Procedure, shortened: as §1

[6] = target: T5, EHF (Homo sapiens, UniProt Q9NZC4 1-300); settings: protein: recombinant; tags: N-terminal GST; dsDNA, one strand shown
T5 sequence: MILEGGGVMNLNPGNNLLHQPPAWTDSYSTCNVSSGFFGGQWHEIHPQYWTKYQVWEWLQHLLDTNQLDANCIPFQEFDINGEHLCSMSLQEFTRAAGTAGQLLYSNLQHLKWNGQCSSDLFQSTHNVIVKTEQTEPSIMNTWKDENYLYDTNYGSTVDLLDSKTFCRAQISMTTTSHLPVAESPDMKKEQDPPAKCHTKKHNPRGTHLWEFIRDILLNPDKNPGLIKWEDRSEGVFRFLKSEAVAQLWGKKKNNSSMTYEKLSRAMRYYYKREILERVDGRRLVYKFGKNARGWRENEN
Procedure, shortened: as §1

[7] = target: SPI1 (Homo sapiens, UniProt P17947 1-270); settings: protein: recombinant; tags: N-terminal GST; dsDNA, one strand shown
Procedure, shortened: as §1

[8] = target: SPIB (Homo sapiens, UniProt Q01892 1-262); settings: protein: recombinant; tags: N-terminal GST; dsDNA, one strand shown
Chain of SPIB (Q01892 whole entry): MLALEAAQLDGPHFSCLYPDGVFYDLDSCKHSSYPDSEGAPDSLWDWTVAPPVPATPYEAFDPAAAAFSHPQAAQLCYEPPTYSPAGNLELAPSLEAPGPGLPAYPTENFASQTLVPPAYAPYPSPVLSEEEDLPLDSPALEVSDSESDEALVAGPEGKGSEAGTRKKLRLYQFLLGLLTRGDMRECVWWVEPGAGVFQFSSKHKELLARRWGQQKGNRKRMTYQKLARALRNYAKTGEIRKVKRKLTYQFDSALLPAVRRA
Procedure, shortened: as §1

[9] = target: T6, ELK3 (Homo sapiens, UniProt P41970 1-407); settings: protein: recombinant; tags: N-terminal GST; dsDNA, one strand shown
T6 sequence: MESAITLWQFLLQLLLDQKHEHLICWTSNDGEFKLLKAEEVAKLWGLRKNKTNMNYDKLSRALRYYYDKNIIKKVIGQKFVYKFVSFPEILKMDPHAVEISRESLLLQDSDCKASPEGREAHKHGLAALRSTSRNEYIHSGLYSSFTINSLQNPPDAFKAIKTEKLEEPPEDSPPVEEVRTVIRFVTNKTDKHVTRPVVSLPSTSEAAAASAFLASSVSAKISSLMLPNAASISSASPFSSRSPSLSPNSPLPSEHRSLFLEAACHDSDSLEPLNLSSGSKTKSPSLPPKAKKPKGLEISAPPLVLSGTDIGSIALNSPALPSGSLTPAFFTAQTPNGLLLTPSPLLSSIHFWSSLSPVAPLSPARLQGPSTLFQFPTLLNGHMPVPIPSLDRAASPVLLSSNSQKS
Procedure, shortened: as §1

[10] = target: T7, FEV (Homo sapiens, UniProt Q99581 1-238); settings: protein: recombinant; tags: N-terminal GST; dsDNA, one strand shown
T7 sequence: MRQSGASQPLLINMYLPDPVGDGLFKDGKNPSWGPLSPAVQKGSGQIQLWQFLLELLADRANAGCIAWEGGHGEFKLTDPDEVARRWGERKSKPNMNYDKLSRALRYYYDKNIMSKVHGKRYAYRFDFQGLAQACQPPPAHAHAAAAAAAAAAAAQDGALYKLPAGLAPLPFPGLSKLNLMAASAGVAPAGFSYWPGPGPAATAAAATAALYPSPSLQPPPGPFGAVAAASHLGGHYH
Procedure, shortened: as §1

[11] = target: ETV5 (Homo sapiens, UniProt P41161 1-510); settings: protein: recombinant; tags: N-terminal GST; dsDNA, one strand shown
Chain of ETV5 (P41161 whole entry): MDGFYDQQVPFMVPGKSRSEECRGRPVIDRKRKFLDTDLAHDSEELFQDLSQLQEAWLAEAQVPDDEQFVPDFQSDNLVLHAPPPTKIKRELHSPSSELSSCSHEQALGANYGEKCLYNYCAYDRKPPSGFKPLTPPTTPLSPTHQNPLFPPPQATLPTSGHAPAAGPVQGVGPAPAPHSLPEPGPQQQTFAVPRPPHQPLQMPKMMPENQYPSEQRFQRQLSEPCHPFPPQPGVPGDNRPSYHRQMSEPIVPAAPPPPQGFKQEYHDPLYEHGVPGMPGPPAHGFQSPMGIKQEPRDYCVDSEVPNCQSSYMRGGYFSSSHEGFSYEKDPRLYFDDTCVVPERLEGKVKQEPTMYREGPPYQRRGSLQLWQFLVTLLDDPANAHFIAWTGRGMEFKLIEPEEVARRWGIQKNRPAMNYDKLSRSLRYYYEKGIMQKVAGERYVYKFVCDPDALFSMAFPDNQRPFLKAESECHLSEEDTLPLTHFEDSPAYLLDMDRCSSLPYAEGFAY
Procedure, shortened: as §1

[12] = target: HSF1 (Homo sapiens, UniProt Q00613 1-529); settings: protein: recombinant; tags: N-terminal GST; chain copies: 3; dsDNA, one strand shown
Chain of HSF1 (Q00613 whole entry): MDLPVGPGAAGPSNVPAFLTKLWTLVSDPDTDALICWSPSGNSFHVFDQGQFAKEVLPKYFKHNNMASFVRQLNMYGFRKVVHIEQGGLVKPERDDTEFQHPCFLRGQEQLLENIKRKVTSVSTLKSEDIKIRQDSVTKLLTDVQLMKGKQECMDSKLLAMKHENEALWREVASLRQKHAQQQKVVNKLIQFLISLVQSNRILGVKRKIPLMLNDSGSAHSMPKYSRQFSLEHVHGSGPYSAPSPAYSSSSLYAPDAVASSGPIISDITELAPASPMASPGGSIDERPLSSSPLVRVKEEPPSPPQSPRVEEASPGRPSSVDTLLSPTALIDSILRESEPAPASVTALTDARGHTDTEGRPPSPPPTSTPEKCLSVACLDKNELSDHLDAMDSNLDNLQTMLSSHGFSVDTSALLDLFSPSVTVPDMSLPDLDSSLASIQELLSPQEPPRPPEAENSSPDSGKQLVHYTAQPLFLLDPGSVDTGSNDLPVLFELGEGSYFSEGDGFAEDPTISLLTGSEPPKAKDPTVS
Procedure, shortened: as §1

[13] = target: T8, SPIC (Homo sapiens, UniProt Q8N5J4 1-248); settings: protein: recombinant; tags: N-terminal GST; dsDNA, one strand shown
T8 sequence: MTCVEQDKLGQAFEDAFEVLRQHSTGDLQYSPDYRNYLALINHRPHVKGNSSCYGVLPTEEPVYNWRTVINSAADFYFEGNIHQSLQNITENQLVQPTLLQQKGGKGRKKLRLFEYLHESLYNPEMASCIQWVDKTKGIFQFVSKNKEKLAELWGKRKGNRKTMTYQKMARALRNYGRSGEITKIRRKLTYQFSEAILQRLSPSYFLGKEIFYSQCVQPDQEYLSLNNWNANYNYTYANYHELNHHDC
Procedure, shortened: as §1

[14] = target: ELF4 (Homo sapiens, UniProt Q99607 1-663); settings: protein: recombinant; tags: N-terminal GST; dsDNA, one strand shown
Chain of ELF4 (Q99607 whole entry): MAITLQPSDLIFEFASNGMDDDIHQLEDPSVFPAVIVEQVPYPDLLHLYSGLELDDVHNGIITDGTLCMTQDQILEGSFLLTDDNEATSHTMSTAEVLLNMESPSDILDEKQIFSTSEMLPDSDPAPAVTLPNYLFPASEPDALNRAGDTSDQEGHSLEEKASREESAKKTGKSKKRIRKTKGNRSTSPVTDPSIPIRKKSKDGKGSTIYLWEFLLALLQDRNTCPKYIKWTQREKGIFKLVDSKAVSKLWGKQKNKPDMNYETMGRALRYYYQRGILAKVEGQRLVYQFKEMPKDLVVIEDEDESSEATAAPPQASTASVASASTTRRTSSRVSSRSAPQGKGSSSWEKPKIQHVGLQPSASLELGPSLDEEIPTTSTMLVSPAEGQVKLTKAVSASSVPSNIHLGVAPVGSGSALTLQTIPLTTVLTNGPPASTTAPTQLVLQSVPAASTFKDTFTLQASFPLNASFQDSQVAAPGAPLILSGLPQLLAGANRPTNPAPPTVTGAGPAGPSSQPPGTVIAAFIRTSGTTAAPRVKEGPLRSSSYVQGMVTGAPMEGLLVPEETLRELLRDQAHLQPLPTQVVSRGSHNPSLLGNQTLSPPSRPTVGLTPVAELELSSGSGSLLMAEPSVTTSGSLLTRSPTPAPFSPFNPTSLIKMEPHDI
Procedure, shortened: as §1

[15] = target: T9, ELK4 (Homo sapiens, UniProt P28324-2 1-405); settings: protein: recombinant; tags: N-terminal GST; dsDNA, one strand shown
T9 sequence: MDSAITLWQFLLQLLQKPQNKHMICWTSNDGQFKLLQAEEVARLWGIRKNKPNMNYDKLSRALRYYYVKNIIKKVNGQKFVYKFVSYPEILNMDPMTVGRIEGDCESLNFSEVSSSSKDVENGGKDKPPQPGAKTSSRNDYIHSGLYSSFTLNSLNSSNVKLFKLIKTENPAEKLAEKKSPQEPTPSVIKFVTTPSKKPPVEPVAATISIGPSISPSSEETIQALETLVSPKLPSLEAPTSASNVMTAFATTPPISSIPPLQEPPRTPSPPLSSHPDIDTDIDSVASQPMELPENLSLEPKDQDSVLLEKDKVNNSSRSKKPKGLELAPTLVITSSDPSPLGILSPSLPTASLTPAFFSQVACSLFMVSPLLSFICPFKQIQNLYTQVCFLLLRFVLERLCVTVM
Procedure, shortened: as §1

[16] = target: T10, ETV2 (Homo sapiens, UniProt O00321 1-342); settings: protein: recombinant; tags: N-terminal GST; dsDNA, one strand shown
T10 sequence: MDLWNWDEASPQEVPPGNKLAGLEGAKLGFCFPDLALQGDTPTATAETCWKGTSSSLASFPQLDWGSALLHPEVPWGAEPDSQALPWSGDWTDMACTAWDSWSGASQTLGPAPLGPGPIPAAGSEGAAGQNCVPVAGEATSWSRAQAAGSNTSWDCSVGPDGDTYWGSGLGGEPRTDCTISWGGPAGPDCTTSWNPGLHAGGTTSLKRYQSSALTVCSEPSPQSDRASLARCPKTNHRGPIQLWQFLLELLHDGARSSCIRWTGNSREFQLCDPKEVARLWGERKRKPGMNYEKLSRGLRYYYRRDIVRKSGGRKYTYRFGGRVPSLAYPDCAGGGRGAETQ
Procedure, shortened: as §1

[17] = target: T11, ELF3 (Homo sapiens, UniProt P78545 1-371); settings: protein: recombinant; tags: N-terminal GST; dsDNA, one strand shown
T11 sequence: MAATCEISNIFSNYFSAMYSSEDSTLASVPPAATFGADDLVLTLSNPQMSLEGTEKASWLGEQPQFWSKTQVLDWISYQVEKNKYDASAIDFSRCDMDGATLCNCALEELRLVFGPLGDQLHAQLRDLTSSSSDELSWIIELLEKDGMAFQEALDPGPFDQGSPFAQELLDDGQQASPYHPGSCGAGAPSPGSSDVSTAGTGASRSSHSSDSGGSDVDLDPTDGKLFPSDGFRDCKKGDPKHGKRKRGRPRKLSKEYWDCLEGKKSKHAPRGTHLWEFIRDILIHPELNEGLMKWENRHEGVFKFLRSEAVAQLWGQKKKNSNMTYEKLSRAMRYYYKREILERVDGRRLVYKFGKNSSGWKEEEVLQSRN
Procedure, shortened: as §1

[18] = target: CRX (Homo sapiens, UniProt O43186 1-299); settings: protein: recombinant; tags: N-terminal GST; dsDNA, one strand shown
Chain of CRX (O43186 whole entry): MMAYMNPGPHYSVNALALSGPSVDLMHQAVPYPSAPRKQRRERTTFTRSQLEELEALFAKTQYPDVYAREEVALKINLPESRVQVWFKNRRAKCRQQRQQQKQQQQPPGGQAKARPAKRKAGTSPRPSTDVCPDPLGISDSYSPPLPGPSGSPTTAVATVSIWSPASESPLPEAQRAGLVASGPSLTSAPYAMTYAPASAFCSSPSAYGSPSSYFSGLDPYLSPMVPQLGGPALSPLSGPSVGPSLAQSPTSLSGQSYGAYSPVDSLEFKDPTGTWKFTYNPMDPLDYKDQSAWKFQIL
Procedure, shortened: as §1

[19] = target: ETV1 (Homo sapiens, UniProt P50549 1-477); settings: protein: recombinant; tags: N-terminal GST; dsDNA, one strand shown
Chain of ETV1 (P50549 whole entry): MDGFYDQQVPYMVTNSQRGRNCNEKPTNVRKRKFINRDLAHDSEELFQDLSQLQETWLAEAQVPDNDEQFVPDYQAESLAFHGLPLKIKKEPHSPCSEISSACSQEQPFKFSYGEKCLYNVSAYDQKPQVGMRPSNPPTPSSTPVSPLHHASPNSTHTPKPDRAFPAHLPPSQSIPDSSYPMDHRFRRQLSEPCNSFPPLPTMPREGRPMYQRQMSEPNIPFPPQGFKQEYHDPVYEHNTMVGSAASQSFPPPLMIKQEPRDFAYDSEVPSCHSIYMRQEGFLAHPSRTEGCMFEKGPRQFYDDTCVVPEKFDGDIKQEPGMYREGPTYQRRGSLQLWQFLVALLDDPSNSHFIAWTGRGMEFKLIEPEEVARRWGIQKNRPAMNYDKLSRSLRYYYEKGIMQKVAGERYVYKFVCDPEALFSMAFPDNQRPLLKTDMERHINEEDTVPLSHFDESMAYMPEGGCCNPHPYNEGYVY
Procedure, shortened: as §1

Sequence: CTCCGG
- binding signal [1]: 1.45 fold enrichment (6-mer frequency, TF over GST control)
- binding signal [2]: 1.58 fold enrichment (6-mer frequency, TF over GST control)
- binding signal [3]: 1.68 fold enrichment (6-mer frequency, TF over GST control)
- binding signal [4]: 1.64 fold enrichment (6-mer frequency, TF over GST control)
- binding signal [5]: 1.52 fold enrichment (6-mer frequency, TF over GST control)
- binding signal [6]: 1.58 fold enrichment (6-mer frequency, TF over GST control)
- binding signal [7]: 1.43 fold enrichment (6-mer frequency, TF over GST control)
- binding signal [8]: 1.54 fold enrichment (6-mer frequency, TF over GST control)
- binding signal [9]: 1.6 fold enrichment (6-mer frequency, TF over GST control)
- binding signal [10]: 2 fold enrichment (6-mer frequency, TF over GST control)
- binding signal [11]: 1.58 fold enrichment (6-mer frequency, TF over GST control)
- binding signal [12]: 1.18 fold enrichment (6-mer frequency, TF over GST control)
- binding signal [13]: 1.92 fold enrichment (6-mer frequency, TF over GST control)
- binding signal [14]: 1.56 fold enrichment (6-mer frequency, TF over GST control)
- binding signal [15]: 1.58 fold enrichment (6-mer frequency, TF over GST control)
- binding signal [16]: 1.48 fold enrichment (6-mer frequency, TF over GST control)
- binding signal [17]: 1.39 fold enrichment (6-mer frequency, TF over GST control)
- binding signal [18]: 1.02 fold enrichment (6-mer frequency, TF over GST control)
- binding signal [19]: 1.64 fold enrichment (6-mer frequency, TF over GST control)
